This is part of a sample that, as a whole, favours compounds with a hit. Of some 83,000 tested, about 20% had one in any assay.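 The endpoint reported here, percent growth, reads 100 for growth as untreated, 0 for no net growth and -100 for all cells dead.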 Values without a mark were called inactive. Active and inactive are the calls of the source. Rule for the calls: active = growth percent below 10; inactive = the rest.
Experiments:
Test in all cases: NCI-60 one-dose screen, 48 h (100 = growth as untreated, 0 = no growth, -100 = all killed)
Conditions in all cases: 10 µM
[1] = system: NCI-H23 lung
[2] = system: NCI-H226 lung
[3] = system: HOP-62 NSCLC
[4] = system: NCI-H460 lung
[5] = system: HOP-92 NSCLC
[6] = system: NCI-H522 lung
[7] = system: A549/ATCC NSCLC
[8] = system: 786-0 renal
[9] = system: COLO 205 colon
[10] = system: NCI-H322M lung

Row | SMILES | growth [1] | growth [2] | growth [3] | growth [4] | growth [5] | growth [6] | growth [7] | growth [8] | growth [9] | growth [10]
1 | Cc1cc(OCCO)cc(C)c1Cl | 106% | 108% | 111% | 114% | 114% | 114% | 104% | 97.3% | 123% | 
2 | O=C1C=CC(=O)N1c1ccc(I)cc1Cl | 100% | 108% | 90.7% | 109% |  | -29.7% (active) | 46% | 97% | 113% | 
3 | C=CCc1cc(C(C)=O)cc(OC)c1O | 108% | 109% | 122% | 97.8% | 125% | 102% | 95.8% | 104% | 118% | 
4 | CC(=O)NC(N)=S | 103% | 103% | 110% | 105% | 89.7% | 95.6% | 96.1% | 105% | 120% | 
5 | COCCCC/C(=N\OCCN)c1ccc(C(F)(F)F)cc1 | 100% | 101% |  | 106% | 63.2% |  | 102% | 100% | 101% | 
6 | CC(C)(O)C#CC#CC(C)(C)O | 88.9% | 79.4% |  | 104% |  | 82.5% | 91.5% | 106% |  | 102%
7 | Clc1ccc(-c2nnc(-c3cccc4ccccc34)o2)cc1 | 83.6% | 87.6% |  | 96.4% |  | 83.5% |  | 110% | 101% | 112%
8 | C[N+](C)=c1ccc2nc3c(cc(Nc4ccccc4)c4ccccc43)oc-2c1 | 31.6% | 44.4% | 67.6% | 65% | 79.5% | 42.3% | 64.4% | 72.8% | 22.6% | 
9 | COc1ccc(NC(=O)CCl)cc1 | 61.7% |  | 81.1% | 83.1% | 87.3% | 47.8% | 84.6% | 80.7% |  | 99.1%
10 | O=[N+]([O-])c1cccc2nsnc12 | 108% | 93.9% | 99.5% | 103% |  | 103% | 104% | 114% | 107% | 
11 | CC(=O)c1ccc(C(C)(C)C)cc1 | 95.7% |  | 91.9% | 106% | 80.6% | 99.6% | 101% | 100% |  | 104%
12 | CCc1nc(N)nc(N)c1-c1ccc(Cl)cc1 | 64.4% | 65.7% | 64.2% | 21.2% | 97.7% | 83% | 26.6% | 35.9% | 76.5% | 
13 | O=C(O)CNC(=O)c1ccccc1 | 107% |  |  |  |  |  |  |  |  | 104%
14 | O=c1[nH]nc(SC2CCCCC2)c(=O)[nH]1 | 91.3% |  | 93.7% | 104% | 82% | 80.5% | 91.4% |  |  | 96.8%
15 | COC(=O)Nc1cccc(Cl)c1OC | 107% | 96.5% |  | 38.2% |  | 92.7% | 106% | 104% | 127% | 107%
16 | CCOC(=O)CCCC(=O)OCC | 97.9% | 104% |  | 105% | 101% | 105% | 101% | 102% | 101% | 99.2%
17 | Cc1nc2ccccc2c2nnc(SCC(=O)N(Cc3ccccc3)c3ccccc3)n12 | 89.1% | 94% | 95.7% | 107% | 82.5% | 70.9% |  | 103% | 101% | 
18 | O=C(O)c1ccnc(Br)c1 | 97.8% | 92.6% |  | 104% | 96.9% | 105% | 102% | 102% | 107% | 106%
19 | COC(=O)Nc1nc2ccc(C(=O)c3cccs3)cc2[nH]1 | 14.2% | 0.146% (active) |  | 7.45% (active) | 63.9% |  | 19.5% | 19% |  | 
20 | CCOC(=O)CNN | 102% | 90.7% |  | 99.6% | 99.4% | 96.7% | 101% | 106% | 110% | 98%
21 | Cc1ccc(C(=O)NC2c3ccccc3Oc3ccccc32)cc1 | 70.4% | 79% | 32.2% | 59.8% | 62.1% | 41.2% | 48.9% | 25.7% | 73.6% | 
22 | Nc1ncnc2c1nc(N)n2C1OC(CO)C(O)C1O (stereo not given) | -22.9% (active) | -75.4% (active) | -52.9% (active) | -60.3% (active) | -29.8% (active) | -63.3% (active) | -25.8% (active) | -85.6% (active) | -86.8% (active) | 
23 | CC12CC3CC1C(C(=O)O2)C3C(=O)O (stereo not given) | 96.8% | 105% | 98.9% | 108% | 107% | 96% | 96.3% | 108% | 102% | 
24 | CCOC(=O)CSc1c([N+](=O)[O-])ncn1C | 95.6% | 105% | 98.6% | 104% | 113% | 99.9% | 97.6% | 111% | 110% | 
25 | CCC(C)(O)c1ccc(C)cc1 (stereo not given) | 103% | 103% | 98.1% | 105% | 103% | 109% | 111% | 109% |  | 

Reference: PubChem BioAssay (NCI)
